# ChEMBL document CHEMBL3988442, “University of Dundee, Small-Polar-MMV Screening Library” (2021)
# “And” between values parts separate entries of the source, which are not always exact repeats. Equal values may be shown once. For part of these data: Entries with a potency or affinity are not part of this list.
# Assays:
# [1] = biological target: T1, Methionyl-tRNA synthetase, putative (Leishmania donovani (strain BPK282A1)) (UniProt E9BF75); experiment: Leishmania donovani Methionine tRNA synthetase (LdMetRS):v7. Dose response assay; assay type: functional; design: conc 80 nM, time 150 minutes
# T1 sequence (whole entry): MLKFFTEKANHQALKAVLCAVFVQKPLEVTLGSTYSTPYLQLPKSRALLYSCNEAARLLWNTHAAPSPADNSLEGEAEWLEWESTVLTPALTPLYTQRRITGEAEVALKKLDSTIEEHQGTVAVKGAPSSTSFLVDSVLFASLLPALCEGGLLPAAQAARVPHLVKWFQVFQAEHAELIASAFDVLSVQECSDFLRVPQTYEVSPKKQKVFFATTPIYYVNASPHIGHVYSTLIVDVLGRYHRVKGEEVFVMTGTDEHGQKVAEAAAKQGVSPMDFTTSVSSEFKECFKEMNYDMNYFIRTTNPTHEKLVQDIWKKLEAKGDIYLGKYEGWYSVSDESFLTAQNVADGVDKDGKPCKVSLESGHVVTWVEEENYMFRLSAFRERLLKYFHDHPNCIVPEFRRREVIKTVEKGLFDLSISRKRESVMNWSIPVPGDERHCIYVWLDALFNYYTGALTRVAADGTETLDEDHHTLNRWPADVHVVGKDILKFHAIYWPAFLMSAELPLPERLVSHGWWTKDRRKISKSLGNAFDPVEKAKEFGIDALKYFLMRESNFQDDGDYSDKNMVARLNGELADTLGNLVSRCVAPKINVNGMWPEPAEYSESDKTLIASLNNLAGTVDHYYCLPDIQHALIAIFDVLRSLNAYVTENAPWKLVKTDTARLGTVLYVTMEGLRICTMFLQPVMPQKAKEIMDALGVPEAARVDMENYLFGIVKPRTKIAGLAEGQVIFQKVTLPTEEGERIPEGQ
# [2] = biological target: Protein translocase subunit SecA (Escherichia coli (strain K12)) (UniProt P10408); experiment: Assay to Identify E. coli SecA ATPase Inhibitors; assay type: functional; design: scale not given: direction of the effect not stated beside the values; conditions: 30 µM
# [3] = biological target: T2, Ubiquitin-activating enzyme e1, putative (Leishmania donovani (strain BPK282A1)) (UniProt E9BSI1); experiment: Leishmania donovani Ubiquitin Activating Enzyme (LdE1); assay type: functional; design: scale not given: direction of the effect not stated beside the values; conditions: 30 µM
# T2 sequence (whole entry): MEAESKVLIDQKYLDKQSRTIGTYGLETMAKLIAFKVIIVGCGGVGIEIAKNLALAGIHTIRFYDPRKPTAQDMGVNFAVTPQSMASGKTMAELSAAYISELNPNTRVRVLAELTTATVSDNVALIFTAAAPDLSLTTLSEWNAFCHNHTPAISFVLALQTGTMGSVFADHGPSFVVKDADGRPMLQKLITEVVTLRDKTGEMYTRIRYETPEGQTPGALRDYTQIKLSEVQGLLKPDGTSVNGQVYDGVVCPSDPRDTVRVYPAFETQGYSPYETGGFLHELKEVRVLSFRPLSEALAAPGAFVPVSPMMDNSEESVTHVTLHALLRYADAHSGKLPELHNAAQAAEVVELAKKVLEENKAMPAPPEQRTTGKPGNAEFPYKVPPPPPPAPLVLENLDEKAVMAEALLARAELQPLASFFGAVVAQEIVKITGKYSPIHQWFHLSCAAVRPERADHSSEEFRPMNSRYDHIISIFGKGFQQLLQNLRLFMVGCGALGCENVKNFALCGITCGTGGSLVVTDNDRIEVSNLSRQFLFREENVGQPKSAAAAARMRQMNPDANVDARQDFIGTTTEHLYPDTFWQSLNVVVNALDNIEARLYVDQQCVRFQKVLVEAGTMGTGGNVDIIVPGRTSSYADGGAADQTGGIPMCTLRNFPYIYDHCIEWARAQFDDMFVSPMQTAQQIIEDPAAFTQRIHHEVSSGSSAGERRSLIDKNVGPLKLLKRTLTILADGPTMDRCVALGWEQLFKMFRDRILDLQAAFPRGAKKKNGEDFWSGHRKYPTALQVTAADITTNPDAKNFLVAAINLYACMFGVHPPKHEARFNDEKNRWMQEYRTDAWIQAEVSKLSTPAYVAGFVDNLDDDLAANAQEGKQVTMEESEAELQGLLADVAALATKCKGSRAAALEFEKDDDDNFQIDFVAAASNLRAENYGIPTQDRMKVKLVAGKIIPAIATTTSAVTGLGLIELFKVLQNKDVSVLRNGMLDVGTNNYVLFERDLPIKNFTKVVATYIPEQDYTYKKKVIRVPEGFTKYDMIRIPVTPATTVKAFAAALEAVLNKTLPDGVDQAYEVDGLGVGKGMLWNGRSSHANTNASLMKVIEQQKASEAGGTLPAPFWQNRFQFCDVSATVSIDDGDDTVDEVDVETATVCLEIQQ
# [4] = biological target: T3, Aspartate--tRNA(Asp/Asn) ligase (Mycobacterium tuberculosis (strain ATCC 25618 / H37Rv)) (UniProt P9WFW3); experiment: Assay for Asp RNA synthetase-1 from Mycobacterium tuberculosis; assay type: functional; design: scale not given: direction of the effect not stated beside the values; conditions: 30 µM; note: in the data most compounds retested in dose-response had high values
# T3 sequence (whole entry): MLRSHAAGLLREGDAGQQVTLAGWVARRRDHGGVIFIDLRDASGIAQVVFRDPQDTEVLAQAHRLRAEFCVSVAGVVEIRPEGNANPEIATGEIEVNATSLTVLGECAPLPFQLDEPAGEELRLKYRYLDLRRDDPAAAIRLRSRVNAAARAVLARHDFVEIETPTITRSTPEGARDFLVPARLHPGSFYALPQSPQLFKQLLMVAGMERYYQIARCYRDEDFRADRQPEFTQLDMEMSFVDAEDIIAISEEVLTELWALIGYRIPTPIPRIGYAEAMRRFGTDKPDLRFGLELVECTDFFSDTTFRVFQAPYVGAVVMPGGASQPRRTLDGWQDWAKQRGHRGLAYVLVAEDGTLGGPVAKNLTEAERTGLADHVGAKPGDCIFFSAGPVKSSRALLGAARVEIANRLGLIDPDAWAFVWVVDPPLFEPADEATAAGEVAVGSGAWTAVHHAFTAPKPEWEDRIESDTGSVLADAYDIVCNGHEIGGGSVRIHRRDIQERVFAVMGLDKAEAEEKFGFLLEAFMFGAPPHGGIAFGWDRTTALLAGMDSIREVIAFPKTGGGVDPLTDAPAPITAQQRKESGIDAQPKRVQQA
# [5] = biological target: AMP-activated protein kinase, AMPK (Homo sapiens) (UniProt P54646+O43741+P54619+Q9UGJ0+Q9Y478+Q13131+Q9UGI9); experiment: AMP-dependent Kinase enzyme assay. An in vitro enzyme assay that detects ADP turnover that is directly proportional to AMPK activity. This uses naive AMPK that is activated during the assay with MK-8722; assay type: functional; design: scale not given: direction of the effect not stated beside the values; conditions: 30 µM
# [6] = biological target: Sialic acid-binding Ig-like lectin 9 (Homo sapiens) (UniProt Q9Y336); experiment: Hs-Siglec9 ALPHAscreen SOP 20170721; design: scale not given: direction of the effect not stated beside the values; conditions: 10 µM
# Trypanosoma cruzi = experiment: Trypanosoma cruzi phosphomannomutase and mannose-1-phosphate guanylyltransferase assay; assay type: functional; design: scale not given: direction of the effect not stated beside the values; conditions: 10 µM
# [7] = biological target: T4, Arginase-2, mitochondrial (Homo sapiens) (UniProt P78540); experiment: in vitro enzyme assay to detect the production of urea directly proportional to the activity of Arginase II; assay type: functional; design: scale not given: in the data most compounds retested in dose-response had high values; conditions: 33.3 µM
# T4 sequence (whole entry): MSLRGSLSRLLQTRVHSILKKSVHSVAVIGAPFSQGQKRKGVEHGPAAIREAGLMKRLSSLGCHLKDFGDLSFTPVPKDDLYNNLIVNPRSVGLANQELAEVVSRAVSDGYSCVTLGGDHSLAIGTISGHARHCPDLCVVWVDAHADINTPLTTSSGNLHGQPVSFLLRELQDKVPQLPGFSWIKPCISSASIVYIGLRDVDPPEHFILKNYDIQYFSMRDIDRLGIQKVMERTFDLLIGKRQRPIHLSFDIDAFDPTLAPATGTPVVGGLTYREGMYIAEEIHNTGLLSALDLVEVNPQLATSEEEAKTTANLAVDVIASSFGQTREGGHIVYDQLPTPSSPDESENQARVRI
# [8] = biological target: T5, Proteasome subunit beta (Trypanosoma cruzi) (UniProt O96673); experiment: Trypanosoma cruzi proteasome chymotrypsin-like activity (TcProtChymo) assay.; assay type: functional; design: scale not given: in the data most compounds retested in dose-response had high values; conditions: 9.37 µM
# T5 sequence (whole entry): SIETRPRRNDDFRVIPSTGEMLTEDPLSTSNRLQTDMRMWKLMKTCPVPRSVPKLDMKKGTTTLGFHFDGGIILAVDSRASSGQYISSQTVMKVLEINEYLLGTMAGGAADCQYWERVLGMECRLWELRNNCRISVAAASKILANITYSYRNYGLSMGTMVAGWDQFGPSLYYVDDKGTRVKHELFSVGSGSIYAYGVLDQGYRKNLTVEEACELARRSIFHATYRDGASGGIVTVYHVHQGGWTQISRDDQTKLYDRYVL
# Homo sapiens = species on record: Homo sapiens; experiment: To identify inhibition of the IFN signalling (Jak-Stat) pathway via expression of an eGFP reporter gene under the control of an IFN-stimulated response element (ISRE) containing MxA promoter.; assay type: functional; design: scale not given: direction of the effect not stated beside the values; conditions: 30 µM
# [9] = biological target: Shiga toxin 2 (Escherichia coli O157:H7) (UniProt P09385+P09386); experiment: E. coli 0.157:H7 Shiga Toxin SOP - stx2 screening assay; assay type: functional; design: scale not given: direction of the effect not stated beside the values; conditions: 30 µM
# [10] = biological target: T6, Tyrosyl-tRNA synthetase, putative (Trypanosoma cruzi (strain CL Brener)) (UniProt Q4DSP6); experiment: Trypanosoma cruzi tyrosyl tRNA synthetase (TcYRS) _High Tyrosine SOP; assay type: functional; design: scale not given: in the data most compounds retested in dose-response had high values; conditions: 30 µM
# T6 sequence (whole entry): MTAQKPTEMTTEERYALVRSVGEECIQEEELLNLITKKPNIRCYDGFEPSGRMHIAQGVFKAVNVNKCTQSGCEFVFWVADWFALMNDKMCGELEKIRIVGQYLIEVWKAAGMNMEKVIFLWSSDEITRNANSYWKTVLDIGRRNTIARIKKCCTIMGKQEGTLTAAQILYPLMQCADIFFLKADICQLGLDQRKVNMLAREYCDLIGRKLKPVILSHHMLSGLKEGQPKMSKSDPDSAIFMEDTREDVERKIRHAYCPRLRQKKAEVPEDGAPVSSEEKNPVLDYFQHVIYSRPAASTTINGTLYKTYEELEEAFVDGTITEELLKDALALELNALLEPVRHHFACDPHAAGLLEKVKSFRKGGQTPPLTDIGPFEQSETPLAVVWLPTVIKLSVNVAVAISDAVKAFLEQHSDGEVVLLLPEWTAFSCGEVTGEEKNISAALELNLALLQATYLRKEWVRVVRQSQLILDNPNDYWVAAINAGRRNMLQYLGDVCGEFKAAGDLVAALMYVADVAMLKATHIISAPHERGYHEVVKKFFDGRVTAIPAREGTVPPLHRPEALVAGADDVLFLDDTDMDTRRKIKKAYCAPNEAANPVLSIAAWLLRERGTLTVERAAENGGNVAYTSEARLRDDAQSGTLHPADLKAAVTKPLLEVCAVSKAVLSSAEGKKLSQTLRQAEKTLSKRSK
# [11] = biological target: T6, Tyrosyl-tRNA synthetase, putative (Trypanosoma cruzi (strain CL Brener)); experiment: Trypanosoma cruzi tyrosyl tRNA synthetase (TcYRS) SOP; assay type: functional; design: scale not given: direction of the effect not stated beside the values; conditions: 30 µM
# [12] = biological target: Chromo domain-containing protein 1 (Saccharomyces cerevisiae (strain ATCC 204508 / S288c) (Baker's yeast)) (UniProt P32657); experiment: ScCHD-1 Enzyme Inhibition Assay; assay type: functional; design: scale not given: in the data most compounds retested in dose-response had high values; conditions: 30 µM
# N/A = experiment: Trypanosoma cruzi proteasome luciferase counter-screen; assay type: functional; design: scale not given: direction of the effect not stated beside the values; conditions: 9.37 µM
# Protein translocase subunit SecA (Escherichia coli (strain K12)), sequence (P10408 whole entry): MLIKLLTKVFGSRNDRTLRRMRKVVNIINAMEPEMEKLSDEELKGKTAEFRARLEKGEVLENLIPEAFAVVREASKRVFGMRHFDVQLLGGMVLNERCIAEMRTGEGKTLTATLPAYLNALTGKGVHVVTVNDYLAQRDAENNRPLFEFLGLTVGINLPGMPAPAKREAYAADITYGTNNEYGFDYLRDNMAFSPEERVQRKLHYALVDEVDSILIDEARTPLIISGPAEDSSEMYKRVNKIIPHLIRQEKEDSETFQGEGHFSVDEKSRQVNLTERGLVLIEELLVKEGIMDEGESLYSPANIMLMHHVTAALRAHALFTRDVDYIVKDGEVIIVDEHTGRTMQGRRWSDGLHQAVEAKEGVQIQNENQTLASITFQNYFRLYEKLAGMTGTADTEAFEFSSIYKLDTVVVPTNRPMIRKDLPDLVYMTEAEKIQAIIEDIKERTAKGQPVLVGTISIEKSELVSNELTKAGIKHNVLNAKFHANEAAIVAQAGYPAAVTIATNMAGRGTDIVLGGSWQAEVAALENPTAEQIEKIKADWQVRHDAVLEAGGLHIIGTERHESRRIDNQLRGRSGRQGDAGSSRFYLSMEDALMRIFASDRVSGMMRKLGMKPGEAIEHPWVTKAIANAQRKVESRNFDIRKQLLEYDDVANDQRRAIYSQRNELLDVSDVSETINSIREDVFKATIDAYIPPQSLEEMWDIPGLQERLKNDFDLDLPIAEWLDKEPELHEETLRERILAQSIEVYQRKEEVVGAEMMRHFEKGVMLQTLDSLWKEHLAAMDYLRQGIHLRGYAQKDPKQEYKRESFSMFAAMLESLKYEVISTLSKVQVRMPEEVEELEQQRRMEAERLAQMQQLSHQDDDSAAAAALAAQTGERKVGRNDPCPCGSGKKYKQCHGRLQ
# Sialic acid-binding Ig-like lectin 9 (Homo sapiens), sequence (Q9Y336 whole entry): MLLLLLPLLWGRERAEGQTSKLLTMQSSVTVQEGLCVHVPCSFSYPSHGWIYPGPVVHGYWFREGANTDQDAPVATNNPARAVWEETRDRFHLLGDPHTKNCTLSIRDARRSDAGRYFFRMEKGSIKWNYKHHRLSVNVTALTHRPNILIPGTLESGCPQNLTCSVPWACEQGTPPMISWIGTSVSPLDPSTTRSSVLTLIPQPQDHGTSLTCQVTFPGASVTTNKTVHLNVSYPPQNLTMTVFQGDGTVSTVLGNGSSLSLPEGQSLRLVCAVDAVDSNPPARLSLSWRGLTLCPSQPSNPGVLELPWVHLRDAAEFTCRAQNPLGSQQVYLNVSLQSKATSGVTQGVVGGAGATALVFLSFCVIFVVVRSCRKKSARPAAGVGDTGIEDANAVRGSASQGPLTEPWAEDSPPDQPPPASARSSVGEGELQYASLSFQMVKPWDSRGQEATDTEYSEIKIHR
# Chromo domain-containing protein 1 (Saccharomyces cerevisiae (strain ATCC 204508 / S288c) (Baker's yeast)), sequence (P32657 whole entry, the tested form may be a part): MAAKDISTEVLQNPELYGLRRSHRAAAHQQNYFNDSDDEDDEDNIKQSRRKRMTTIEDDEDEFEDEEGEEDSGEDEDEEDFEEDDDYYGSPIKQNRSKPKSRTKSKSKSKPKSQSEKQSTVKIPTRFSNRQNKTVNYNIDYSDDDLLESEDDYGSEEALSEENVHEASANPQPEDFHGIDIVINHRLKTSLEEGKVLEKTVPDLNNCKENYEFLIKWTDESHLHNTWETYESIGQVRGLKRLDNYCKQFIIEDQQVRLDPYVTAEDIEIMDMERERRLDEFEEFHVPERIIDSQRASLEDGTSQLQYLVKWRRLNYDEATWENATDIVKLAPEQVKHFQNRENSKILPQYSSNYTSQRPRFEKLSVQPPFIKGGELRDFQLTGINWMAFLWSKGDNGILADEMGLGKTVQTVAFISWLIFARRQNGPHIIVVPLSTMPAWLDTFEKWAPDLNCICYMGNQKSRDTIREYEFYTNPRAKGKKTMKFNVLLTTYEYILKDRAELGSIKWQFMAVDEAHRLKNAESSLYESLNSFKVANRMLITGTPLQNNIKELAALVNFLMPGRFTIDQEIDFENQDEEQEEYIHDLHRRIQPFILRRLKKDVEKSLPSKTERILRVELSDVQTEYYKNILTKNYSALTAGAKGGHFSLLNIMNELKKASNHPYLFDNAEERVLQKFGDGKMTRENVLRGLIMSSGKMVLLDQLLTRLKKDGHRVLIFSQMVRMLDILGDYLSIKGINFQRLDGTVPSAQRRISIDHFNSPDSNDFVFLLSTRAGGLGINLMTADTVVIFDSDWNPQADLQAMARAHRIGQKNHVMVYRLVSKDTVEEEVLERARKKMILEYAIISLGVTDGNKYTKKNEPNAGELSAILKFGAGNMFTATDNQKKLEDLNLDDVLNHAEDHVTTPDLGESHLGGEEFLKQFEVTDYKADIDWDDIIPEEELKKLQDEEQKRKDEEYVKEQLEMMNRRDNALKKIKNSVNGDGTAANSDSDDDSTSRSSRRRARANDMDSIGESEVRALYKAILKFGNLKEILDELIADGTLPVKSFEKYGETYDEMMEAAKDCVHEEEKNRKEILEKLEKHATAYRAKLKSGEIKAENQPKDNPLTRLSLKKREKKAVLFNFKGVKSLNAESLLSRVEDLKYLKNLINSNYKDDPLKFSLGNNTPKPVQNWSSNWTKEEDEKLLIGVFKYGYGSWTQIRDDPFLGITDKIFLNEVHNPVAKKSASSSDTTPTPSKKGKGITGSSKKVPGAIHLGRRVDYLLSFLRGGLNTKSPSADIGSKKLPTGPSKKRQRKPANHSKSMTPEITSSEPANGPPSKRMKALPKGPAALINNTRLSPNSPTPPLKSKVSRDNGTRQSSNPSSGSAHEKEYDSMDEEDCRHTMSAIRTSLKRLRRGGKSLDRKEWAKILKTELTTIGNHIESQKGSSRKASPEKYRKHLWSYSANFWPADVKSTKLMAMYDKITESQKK
SMILES,PXC50 ([1]; MAX_EFFECT 9.719626168),PXC50 ([1]; MAX_EFFECT 11.33786848),Percent Effect [2] [%],Percent Effect [3] [%],Percent Effect [4] [%],Percent Effect [5] [%],Percent Effect [6] [%],Percent Effect (Trypanosoma cruzi) [%],Percent Effect [7] [%],Percent Effect [8],Percent Effect (Homo sapiens) [%],Percent Effect [9] [%],Percent Effect [10] [%],Percent Effect [11] [%],Percent Effect [12] [%],PXC50 ([1]; MAX_EFFECT 6.355140187),PXC50 ([1]; MAX_EFFECT 7.256235828),Percent Effect (N/A)
Cc1ccc(N2CCC3(CN(CCO)CCC3(F)F)C2)nn1 (configuration not stated),< 4,< 4,,,,,,,,,,,,,,,,
CCn1cc(CN2CCCN(C(=O)Cc3ccc(C)nc3)CC2)cn1,,,-6.08,10.4,-1.87,0.798,5.82,6.76,-3.58,5.09%,-17.1,1.69,-1.91,9.41,-14.6,,,
OCCN1CCC(F)(F)C2(CCN(c3cccnc3)C2)C1 (configuration not stated),,,,,,,,,,,,,,,,< 4,< 4,
O=C(Nc1cccnc1)[C@H]1CN(Cc2nccs2)C[C@H]2OCC[C@@H]12,,,-4.22,2.67,-1.01,6.75,-6.59,-0.591,-0.233,3.61%,15,-17.1,-2.13,-6.41,2.83,,,
CC(C)=CCN1C[C@H]2CC[C@@H]1CN(C(=O)c1c[nH]c(=O)c(Cl)c1)C2,,,-4.07,5.48,4.22,2.02,1.06,-5.16,-8.38,35.6% and 31.4% and 37.8%,7.03,-38,6.25,13.6,-2.95,,,18.4% and 17.9%
O=C(c1cccnc1)N1C[C@@H]2CC[C@H](C1)N(Cc1ncc[nH]1)C2,,,-1.65,16.4,2.47,9.09,6.45,5.88,5.91,11.4%,7.79,-0.806,7.53,15,-3.77,,,
